Experimental data: PubChem BioAssay AID1159580 (chemical genetic matrix, 2015)
The campaign covered roughly 5,500 compounds. About 2,000 (36%) were called active. Not shown: some 18% with an inconclusive outcome. Some of the results follow. Values without a mark were called inactive. No stated cut-off is given here; in the data, active means normalized growth mostly below about 0.91 (no sharp cut-off); inconclusive means no clear call, values can overlap the other calls; inactive means mostly above about 0.92.

Test: chemical genetic growth profiling, strain panel (AID 1159580);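 further: tested at 20 µM; growth read once vehicle control cultures reached saturation at 30 °C; 1 = growth at the plate median or of vehicle wells; lower values mean less growth of the strain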
Conditions: S. cerevisiae deletion strains, growth OD

Structure (SMILES): CC(C)COC(=O)OCN1C(=O)CN(CCN2CC(=O)N(COC(=O)OCC(C)C)C(=O)C2)CC1=O
- normalized growth (locus YAL040C, strain CLN3, active compounds read low): 1.01
- normalized growth (locus YCL061C, strain MRC1 (second series), active compounds read low): 1.01
- normalized growth (locus YDR150W, strain NUM1, active compounds read low): 1.01
- normalized growth (locus YDR363W, strain ESC2, active compounds read low): 1.01
- normalized growth (locus YER002W, strain NOP16, active compounds read low): 0.997
- normalized growth (locus YGR078C, strain PAC10, active compounds read low): 1
- normalized growth (locus YJR075W, strain HOC1, active compounds read low): 1.01
- normalized growth (locus YMR307W, strain GAS1, active compounds read low): 1.01
- normalized growth (locus YNL175C, strain NOP13, active compounds read low): 1
- normalized growth (locus YNL197C, strain WHI3, active compounds read low): 0.999
- normalized growth (locus YNL224C, strain SQS1, active compounds read low): 0.996
- normalized growth (locus YNL322C, strain KRE1, active compounds read low): 1.01
- normalized growth (locus YOR083W, strain WHI5 (second series), active compounds read low): 1.01
- normalized growth (locus YPL055C, strain LGE1, active compounds read low): 1.03

Structure (SMILES): CCCCCc1ccc(S(=O)(=O)Nc2ccc3c(c2)C(=O)OC3)cc1
- normalized growth (locus YAR019C, strain CDC15, active compounds read low): 0.991
- normalized growth (locus YBL105C, strain PKC1, active compounds read low): 0.994
- normalized growth (locus YBR135W, strain CKS1, active compounds read low): 0.981
- normalized growth (locus YBR136W, strain MEC1, active compounds read low): 0.982
- normalized growth (locus YBR160W, strain CDC28, active compounds read low): 0.984
- normalized growth (locus YDL017W, strain CDC7, active compounds read low): 0.985
- normalized growth (locus YDL028C, strain MPS1, active compounds read low): 0.983
- normalized growth (locus YDL101C, strain DUN1, active compounds read low): 0.998
- normalized growth (locus YDL108W, strain KIN28, active compounds read low): 0.982
- normalized growth (locus YDL132W, strain cdc53, active compounds read low): 0.985
- normalized growth (locus YDL214C, strain PRR2, active compounds read low): 0.948
- normalized growth (locus YDR052C, strain DBF4, active compounds read low): 0.998
- normalized growth (locus YDR054C, strain cdc34, active compounds read low): 0.974
- normalized growth (locus YDR226W, strain ADK1, active compounds read low): 0.987
- normalized growth (locus YDR477W, strain SNF1, active compounds read low): 0.972
- normalized growth (locus YER123W, strain YCK3, active compounds read low): 0.969
- normalized growth (locus YER133W, strain GLC7, active compounds read low): 0.951
- normalized growth (locus YFL009W, strain cdc4, active compounds read low): 0.981
- normalized growth (locus YFL029C, strain CAK1, active compounds read low): 0.983
- normalized growth (locus YFR003C, strain YPI1, active compounds read low): 0.987
- normalized growth (locus YFR019W, strain FAB1, active compounds read low): 0.975
- normalized growth (locus YFR028C, strain CDC14, active compounds read low): 0.985
- normalized growth (locus YGR040W, strain KSS1, active compounds read low): 0.949
- normalized growth (locus YGR052W, strain FMP48, active compounds read low): 1.03
- normalized growth (locus YGR092W, strain DBF2, active compounds read low): 0.992
- normalized growth (locus YHR030C, strain SLT2, active compounds read low): 0.997
- normalized growth (locus YHR079C, strain IRE1, active compounds read low): 0.977
- normalized growth (locus YHR082C, strain KSP1, active compounds read low): 1.02
- normalized growth (locus YHR205W, strain SCH9, active compounds read low): 0.963
- normalized growth (locus YIL147C, strain SLN1, active compounds read low): 0.983
- normalized growth (locus YJL095W, strain BCK1, active compounds read low): 0.967
- normalized growth (locus YJL128C, strain PBS2, active compounds read low): 0.944
- normalized growth (locus YJL157C, strain FAR1, active compounds read low): 0.953
- normalized growth (locus YJR016C, strain ILV3, active compounds read low): 0.977
- normalized growth (locus YJR066W, strain TOR1 (second series), active compounds read low): 0.937
- normalized growth (locus YJR066W, strain TOR1, active compounds read low): 1.02
- normalized growth (locus YKL048C, strain ELM1, active compounds read low): 0.967
- normalized growth (locus YKL067W, strain YNK1, active compounds read low): 0.959
- normalized growth (locus YKL101W, strain HSL1, active compounds read low): 0.933
- normalized growth (locus YKL193C, strain SDS22, active compounds read low): 0.978
- normalized growth (locus YKL203C, strain TOR2, active compounds read low): 1.02
- normalized growth (locus YLR113W, strain HOG1, active compounds read low): 0.86 (active)
- normalized growth (locus YLR133W, strain CKI1, active compounds read low): 0.963
- normalized growth (locus YLR403W, strain SFP1, active compounds read low): 0.938
- normalized growth (locus YML070W, strain DAK1, active compounds read low): 0.945
- normalized growth (locus YMR001C, strain CDC5, active compounds read low): 0.986
- normalized growth (locus YMR205C, strain PFK2 (second series), active compounds read low): 0.963
- normalized growth (locus YMR277W, strain FCP1, active compounds read low): 0.982
- normalized growth (locus YNL006W, strain LST8, active compounds read low): 0.99
- normalized growth (locus YNL020C, strain ARK1, active compounds read low): 0.966
- normalized growth (locus YNL161W, strain CBK1, active compounds read low): 0.978
- normalized growth (locus YNL183C, strain NPR1, active compounds read low): 0.964
- normalized growth (locus YNL207W, strain RIO2, active compounds read low): 0.967
- normalized growth (locus YNL222W, strain SSU72, active compounds read low): 0.978
- normalized growth (locus YNL307C, strain MCK1 (second series), active compounds read low): 0.979
- normalized growth (locus YOL078W, strain AVO1, active compounds read low): 0.979
- normalized growth (locus YOL136C, strain PFK27, active compounds read low): 0.948
- normalized growth (locus YOR061W, strain CKA2, active compounds read low): 0.976
- normalized growth (locus YOR119C, strain RIO1, active compounds read low): 1.01
- normalized growth (locus YOR231W, strain MKK1, active compounds read low): 0.917
- normalized growth (locus YOR329C, strain SCD5, active compounds read low): 0.985
- normalized growth (locus YPL031C, strain PHO85, active compounds read low): 0.966
- normalized growth (locus YPL153C, strain RAD53, active compounds read low): 0.951
- normalized growth (locus YPL204W, strain HRR25, active compounds read low): 0.942
- normalized growth (locus YPL209C, strain IPL1, active compounds read low): 0.981
- normalized growth (locus YPL256C, strain CLN2, active compounds read low): 0.923
- normalized growth (locus YPR025C, strain CCL1, active compounds read low): 0.983
- normalized growth (locus YPR106W, strain ISR1, active compounds read low): 0.971
- normalized growth (locus YPR111W, strain DBF20, active compounds read low): 0.954
- normalized growth (strain NNK1, active compounds read low): 0.976
- normalized growth (strain TSCII, active compounds read low): 0.988
